# Data as given in PubChem BioAssay (NCATS).
# Inconclusive results are not listed. A number with no mark means an inactive call. Calls of active or inactive are those of the source. Calls follow the shape of the dose curve; as a rule, active = well fitted cell-killing curve with a large enough effect; inconclusive = small, poorly fitted or top-dose-only effect; inactive = flat fitted curve, though single readings scatter.
# Experiment: Cell Viability - LYMP1-002 - Assay at 40 hr (AID 994); also: nearly all actives have a fitted effect of over 60% in size;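 as to viability change, negative = cytotoxic: 0% = DMSO only and full inhibition = 92 µM tetraoctylammonium bromide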
# Details: LYMP1-002 lymphoblastoid cell viability; series mostly up to 92.2 µM; viability change, negative = cytotoxic: at the top concentration
# Text: NIH Chemical Genomics Center [NCGC]
# NIH Molecular Libraries Screening Centers Network [MLSCN]
# National Institutes of Environmental Health Sciences [NIEHS]
# National Toxicology Program [NTP]
# We have developed a 1536-well cell-based assay for quantitative high throughput screening (qHTS) against a number of cell lines to determine in vitro cytotoxicity of small molecules. This particular assay uses a human lymphoblastoid cell line (LYMP1-002) purchased from Coriell Institute for Medical Research.
# NCGC Assay Protocol Summary:
# The CellTiter-Glo luminescent cell viability assay (Promega) is a homogeneous method to measure the number of viable cells in culture. The end point readout of this assay is based on quantitation of intracellular ATP, an indicator of metabolic activity, using the luciferase reaction. Luciferase catalyzes the oxidation of beetle Luciferin to oxyluciferin and light in the presence of ATP. The luminescent signal is proportional to amount of ATP present.
# Using the CellTiter-Glo luminescent cell viability assay, the amount of cellular ATP was measured in the lymphoblastoid cell line with complete culture medium following compound treatment for 40 hours. The assay was performed in opaque white Kalypsys 1536-well plates. In the screen, tetraoctylammonium bromide was used as positive control. Library compounds were measured for their ability to cause acute toxicity in the cell line, as reflected by a decrease in intracellular ATP levels, in a concentration-dependent manner. […] AC50 values were determined from concentration-response data modeled with the standard Hill equation.
# qHTS protocol for CellTiter Glo lymphoblastoid cellular assay
# [Step] [Parameter] [Value] [Description]
# 1. Reagent; 5 uL; 2500 lymphoblastoid cells/well
# 2. Time; 5 hr; 37 C incubation
# 4. Controls; 23 nL; Tetraoctylammonium bromide 6.4pM to 92 uM
# 5. Time; 40 hr; 37 C incubation
# 6. Reagent; 5 uL; CellTiter Glo reagent
# 7. Time; 30 min; Room Temperature
# 8. Detection; Luminescence; Viewlux plate reader
# Keywords: cell viability, cytotoxicity, lymphoblastoid cell line, luminescence, NTPHTS, NTPHTS_NCGC, NIEHS, DSSTox, MLSMR, MLSCN, NIH Roadmap, qHTS, NCGC
# Potency is read from the fitted curve at half-maximal effect.
Compound,"viability change, negative = cytotoxic [%]",Potency
CC(C)=CCCC(C)CCO (stereo not given),-3.92,–
CC1(C)CC(N=C=O)CC(C)(CN=C=O)C1 (stereo not given),-5.44,–
COc1ccc(/C=C/c2cc(OC)cc(=O)o2)cc1,-21.2,–
CC1=CC(C)(C)Nc2ccccc21,–,inactive
Cc1ccc([N+](=O)[O-])cc1N,-8.12,–
CCCCCCCCCCCC(=O)O,–,inactive
CCCCCCCCCCCCCC(=O)O,-10.2,–
CCCCOCCO,–,inactive
O=NO,–,inactive
OCCNCCO,-5.58,–
COc1ccc2nc(N)sc2c1,-11.7,–
Clc1cc(Cl)c(Cl)c(Cl)c1Cl,5.81,–
CCCCCCCCO,-5.68,–
O=C(O)c1ccc(O)cc1O,–,inactive
O=C(O)CC(C(=O)O)C(CC(=O)O)C(=O)O (stereo not given),-2.79,–
O=C(/C=C/c1ccc(O)c(O)c1)O[C@@H](C(=O)O)[C@@H](OC(=O)/C=C/c1ccc(O)c(O)c1)C(=O)O,-5.72,–
CN(C)C=O,–,inactive
CCO,-1.08,–
CCC(C)c1ccccc1O (stereo not given),–,inactive
C[C@H](CCC(=O)O)[C@H]1CC[C@H]2[C@@H]3CC[C@@H]4C[C@H](O)CC[C@]4(C)[C@H]3CC[C@]12C,-2.01,–

Compound,"viability change, negative = cytotoxic [%]",Potency
C/C=C\c1ccc(OC)cc1,5.85,–
C=Cc1ccccc1Cl,-7.94,–
COC(=O)c1ccc(C=O)cc1,-4.26,–
COC(=O)CCCCC(=O)OC,4.59,–
O[C@@H]([C@H](O)[C@@H](O)CBr)[C@@H](O)CBr,-5.65,–
NC1=NC(S)C2N=CN=C2N1 (stereo not given),–,2000 nM (active)
Nc1ccc(S(=O)(=O)O)cc1,5.83,–
CCC(O)OC(O)CC (stereo not given),–,inactive
CCCCCCCCCCCCCCC1CO1 (stereo not given),-5.97,–
C=CCc1ccc(OC)c(OC)c1,-1.01,–
CC(=O)OC/C=C(\C)CCC=C(C)C,-2.75,–
O=C1c2ccccc2C(=O)C1c1ccc2ccccc2n1,3.45,–
CCO[Si](CCCN)(OCC)OCC,-1.45,–
CCCCC(CC)CN (stereo not given),–,inactive
C1OCOCO1,1.76,–
CC1=C2[C@H](/C=C(\C)C(=O)O)CC[C@@H](C)[C@H]2CC1,-10.1,–
O=S(=O)(O)c1ccccc1,-3.91,–
Cc1c(N=C=O)cccc1N=C=O,-4.93,–
COC(=O)c1ccc(C)cc1,-0.429,–
Cc1ccccc1C,–,inactive
